# Results: PubChem BioAssay (NCATS)
# Records with an inconclusive call do not appear. Where a call stands in place of a potency, no number is given. A number with no mark means an inactive call. Activity calls are given as the source filed them. Unless noted, calls come from the whole dose curve; as a rule, active = well fitted curve in the direction sought with a large enough effect; inconclusive = small, poorly fitted or top-dose-only effect, or another doubt; inactive = no such curve, though single readings can be large; an effect the other way counts as inactive or inconclusive.
# Legend:
# [1] = molecular target: Aldehyde dehydrogenase, mitochondrial (Homo sapiens) (UniProt P05091); test: qHTS for Inhibitors of the Aldehyde Dehydrogenase Family (ALDH2) Validation screens (AID 2061302; active = well fitted inhibition curve with a large enough effect; title and protocol of this record describe different tests)
# [2] = molecular target: Retinaldehyde dehydrogenase 3 (Homo sapiens) (UniProt P47895); test: qHTS for Inhibitors of the Aldehyde Dehydrogenase Family (ALDH1A3) Validation screen (AID 2061312); note: nearly all actives have a fitted effect of over 45% in size
# [3] = BET inhibitor-based combinations targeting novel dependencies in MECOM-rearranged (r) AML: SET-2 cell line (AID 2202231); conditions: SET-2 AML cells viability, CellTiter-Glo luminescence, 48 h; viability: active compounds read low, concentration not given here; note: nearly all actives have a fitted effect of over 35% in size; note: potency is the fitted concentration of half-maximal effect
# Procedure, shortened: (§1)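 Viability of cells (500 per well) is scored by luminescent CellTiter-Glo at 48 hr post-dosing. Eleven-point titrations are normalized to DMSO and empty controls and reduced to AUC values.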
# [4] = BET inhibitor-based combinations targeting novel dependencies in MECOM-rearranged (r) AML: OCI-AML3 cell line (AID 2202232); conditions: Potency: OCI-AML3 viability; note: nearly all actives have a fitted effect of over 35% in size; note: potency is the fitted concentration of half-maximal effect
# Procedure, shortened: as §1
# [5] = BET inhibitor-based combinations targeting novel dependencies in MECOM-rearranged (r) AML: MV-4-11 cell line (AID 2202233); note: nearly all actives have a fitted effect of over 45% in size; note: potency is the fitted concentration of half-maximal effect
# Procedure, shortened: (§2)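 Using pin-tool transfer, drugs were added in 11 doses to cells (500/well), incubated 48 hr, and assessed with CellTiter-Glo. Z-AUC is a mean-centring transformation applied separately to each screened line.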
# [6] = BET inhibitor-based combinations targeting novel dependencies in MECOM-rearranged (r) AML: HNT-34 cell line (AID 2202234); note: nearly all actives have a fitted effect of over 35% in size; note: potency is the fitted concentration of half-maximal effect
# Procedure, shortened: as §2
# [7] = BET inhibitor-based combinations targeting novel dependencies in MECOM-rearranged (r) AML: UCSD-AML1 cell line (AID 2202235); note: series mostly up to about 46 µM; nearly all actives have a fitted effect of over 40% in size
# Procedure, shortened: as §2
# [8] = BET inhibitor-based combinations targeting novel dependencies in MECOM-rearranged (r) AML: AML-191 cell line (AID 2202236; note: nearly all actives have a fitted effect of over 35% in size; note: potency is the fitted concentration of half-maximal effect)
# Procedure, shortened: as §1
# [9] = BET inhibitor-based combinations targeting novel dependencies in MECOM-rearranged (r) AML: AML-194 cell line (AID 2202237; note: nearly all actives have a fitted effect of over 40% in size; note: potency is the fitted concentration of half-maximal effect)
# Procedure, shortened: as §1
# [10] = molecular target: Retinaldehyde dehydrogenase 3 (Homo sapiens) (UniProt P47895); test: qHTS for Inhibitors of the Aldehyde Dehydrogenase Family (ALDH1A3) Primary screen (AID 2061315)
# [11] = molecular target: Aldehyde dehydrogenase, mitochondrial (Homo sapiens) (UniProt P05091); test: qHTS for Inhibitors of the Aldehyde Dehydrogenase Family (ALDH2) Confirmatory screens (AID 2061303; active = well fitted inhibition curve with a large enough effect; title and protocol of this record describe different tests; note: nearly all actives have a fitted effect of over 45% in size)
structure (smiles),measurement,setting,value
CC(C)NCC(O)c1cc(O)cc(O)c1 (centres undefined),Potency,[1],inactive
same,Potency,[2],inactive
NC(=O)c1ccccc1,Potency,[1],inactive
same,Potency,[2],inactive
CC(C)NC[C@H](O)COc1cccc2ccccc12,Potency,[1],inactive
same,Potency,[2],inactive
C=C[C@H]1CN2CC[C@@H]1C[C@@H]2[C@@H](O)c1ccnc2ccc(OC)cc12,Potency,[1],inactive
same,Potency,[2],inactive
CCn1cc(C(=O)O)c(=O)c2ccc(C)nc21,Potency,[1],inactive
same,Potency,[2],inactive
COc1ccc(CN(CCN(C)C)c2ccccn2)cc1,Potency,[1],inactive
same,Potency,[2],inactive
CC(=O)[C@@]1(O)CC[C@H]2[C@@H]3CCC4=CC(=O)CC[C@]4(C)[C@H]3CC[C@@]21C,Potency,[1],inactive
same,Potency,[2],inactive
CCC(=O)c1ccc2c(c1)N(CCCN(C)C)c1ccccc1S2,Potency,[1],inactive
same,Potency,[2],inactive
O=C1NC(=O)C(c2ccccc2)(c2ccccc2)N1,Potency,[1],inactive
same,Potency,[2],inactive
C[N+](C)(C)CCO,Potency,[1],inactive
same,Potency,[2],inactive
NC1CONC1=O (centres undefined),Potency,[1],inactive
same,Potency,[2],inactive
CC1=C(C(=O)O)N2C(=O)[C@@H](NC(=O)C(N)C3=CCC=CC3)[C@H]2SC1 (some centres undefined),Potency,[1],inactive
same,Potency,[2],inactive
O=C1NC(O)=NC1(c1ccccc1)c1ccccc1,Potency,[1],inactive
same,Potency,[2],inactive
O=C1NCC2(CCN(CCc3ccccc3)CC2)O1,Potency,[1],inactive
same,Potency,[2],inactive
CC(N=C(NC#N)Nc1ccncc1)C(C)(C)C (centres undefined),Potency,[1],inactive
same,Potency,[2],inactive
COc1cc(OC)c(/C=C2/C(=O)Nc3ccccc32)c(OC)c1,Potency,[1],inactive
same,Potency,[2],inactive
C[C@@H]1C(=O)NC2=Nc3cccc(Cl)c3CN21,Potency,[1],inactive
same,Potency,[2],inactive
N[C@H]1CONC1=O,Potency,[1],inactive
same,Potency,[2],inactive
CC(C)c1cccc(C(C)C)c1N1C(=O)c2ccc(O)cc2C1=O,Potency,[1],inactive
same,Potency,[2],inactive
CN=C(NC#N)NCCSCc1nc[nH]c1C,Potency,[1],inactive
same,Potency,[2],inactive
C[N+](C)(C)CCOP(=O)(O)OP(=O)([O-])OC[C@H]1O[C@@H](n2ccc(N)nc2=O)[C@H](O)[C@@H]1O,Potency,[1],inactive
same,Potency,[2],inactive
C[C@]12C=CC(=O)C=C1CC[C@H]1[C@@H]3C[C@@H](O)[C@](O)(C(=O)CO)[C@@]3(C)C[C@H](O)[C@@]12F,Potency,[1],inactive
same,Potency,[2],inactive
O=C(NOCC1CC1)c1cc(Br)c(F)c(F)c1Nc1ccc(I)cc1Cl,Potency,[1],inactive
same,Potency,[2],inactive
NC(N)=NCCC[C@H](N)C(=O)O,Potency,[1],inactive
same,Potency,[2],inactive
Cc1nc2c([nH]1)c(=O)n(C)c(=O)n2Cc1ccco1,Potency,[1],inactive
same,Potency,[2],inactive
CC(N)=O,Potency,[1],inactive
same,Potency,[2],inactive
C=C[C@@H]1CN2CC[C@@H]1C[C@H]2[C@H](O)c1ccnc2ccc(OC)cc12,Potency,[1],inactive
same,Potency,[2],inactive
Cc1ccc(Cl)c(Nc2ccccc2C(=O)O)c1Cl,Potency,[1],inactive
same,Potency,[2],inactive
CCN(CC)CC#CCOC(=O)C(O)(c1ccccc1)C1CCCCC1 (centres undefined),Potency,[1],inactive
same,Potency,[2],inactive
CNCCC(Oc1ccc(C(F)(F)F)cc1)c1ccccc1 (centres undefined),Potency,[1],inactive
same,Potency,[2],inactive
N=C(N)c1ccc(OCCCCCOc2ccc(C(=N)N)cc2)cc1 (tested in a mixture with another compound),Potency,[1],inactive
same,Potency,[2],inactive
Nc1ncnc2c1ncn2[C@@H]1O[C@H](COP(=O)(O)CP(=O)(O)OP(=O)(O)O)[C@@H](O)[C@H]1O,Potency,[1],inactive
same,Potency,[2],inactive
NC(=O)N1c2ccccc2C=Cc2ccccc21,Potency,[1],inactive
same,Potency,[2],inactive
CC1=C(CC(=O)O)c2cc(F)ccc2/C1=C\c1ccc(S(C)(=O)=O)cc1,Potency,[1],inactive
same,Potency,[2],inactive
O=C1CC2(CCCC2)CC(=O)N1CCCCN1CCN(c2ncccn2)CC1,Potency,[1],inactive
same,Potency,[2],inactive
NCC(O)c1ccc(O)c(O)c1 (centres undefined),Potency,[1],inactive
same,Potency,[2],inactive
CN(C)CC[C@@H](c1ccc(Br)cc1)c1ccccn1,Potency,[1],inactive
same,Potency,[2],inactive
CN(C)CCC(c1ccc(Br)cc1)c1ccccn1 (centres undefined),Potency,[1],inactive
same,Potency,[2],inactive
O=C(C1CCCCC1)N1CC(=O)N2CCc3ccccc3C2C1 (centres undefined),Potency,[1],inactive
same,Potency,[2],inactive
same,viability,[3],120%
same,Potency,[4],inactive
same,Potency,[5],inactive
same,Potency,[6],inactive
same,Potency,[7],inactive
same,Potency,[8],inactive
same,Potency,[9],inactive
CN[C@H]1CC[C@@H](c2ccc(Cl)c(Cl)c2)c2ccccc21,Potency,[1],inactive
same,Potency,[2],inactive
same,Potency,[4],13200 nM (active)
same,Potency,[8],18600 nM (active)
Cn1c(=O)c2c(ncn2C)n(C)c1=O,Potency,[1],inactive
same,Potency,[2],inactive
same,viability,[3],97.8%
same,Potency,[4],inactive
same,Potency,[5],inactive
same,Potency,[7],inactive
same,Potency,[8],inactive
same,Potency,[9],inactive
NC[C@H](O)c1ccc(O)c(O)c1,Potency,[1],inactive
same,Potency,[10],inactive
same,viability,[3],116%
same,Potency,[4],inactive
same,Potency,[5],inactive
same,Potency,[6],inactive
same,Potency,[7],inactive
same,Potency,[8],inactive
same,Potency,[9],inactive
CN1C2CCC1CC(OC(=O)C(CO)c1ccccc1)C2 (centres undefined),Potency,[1],inactive
same,Potency,[2],inactive
same,viability,[3],89.7%
same,Potency,[5],inactive
same,Potency,[6],inactive
same,Potency,[7],inactive
same,Potency,[8],inactive
same,Potency,[9],inactive
COc1cc2c(cc1OC)C1CC(=O)C(CC(C)C)CN1CC2 (centres undefined),Potency,[1],inactive
same,Potency,[2],inactive
same,viability,[3],109%
same,Potency,[4],inactive
same,Potency,[6],inactive
same,Potency,[7],inactive
same,Potency,[8],inactive
same,Potency,[9],inactive
COc1nc(C)nc(Cl)c1NC1=NCCN1,Potency,[1],inactive
same,Potency,[2],inactive
same,viability,[3],107%
same,Potency,[4],inactive
same,Potency,[6],inactive
same,Potency,[7],inactive
same,Potency,[8],inactive
same,Potency,[9],inactive
CC(=O)[C@]1(O)Cc2c(O)c3c(c(O)c2[C@@H](O[C@H]2C[C@H](N)[C@H](O)[C@H](C)O2)C1)C(=O)c1ccccc1C3=O,Potency,[1],inactive
same,Potency,[3],468 nM (active)
same,Potency,[4],186 nM (active)
same,Potency,[5],66.1 nM (active)
same,Potency,[6],186 nM (active)
same,Potency,[8],186 nM (active)
same,Potency,[9],235 nM (active)
CCc1c(C)sc(NC(=O)c2cc(-c3ccc(OC)cc3)on2)c1C#N,Potency,[11],inactive
N[C@@H](Cc1ccc(O)c(O)c1)C(=O)O,Potency,[1],inactive
same,viability,[3],105%
same,Potency,[4],inactive
same,Potency,[5],inactive
same,Potency,[8],inactive
same,Potency,[9],inactive
